Hits are enriched below; roughly 21% of the tested compounds scored in any of these assays.
ELG1 repair inh = qHTS screen for small molecules that inhibit ELG1-dependent DNA repair in human embryonic kidney (HEK293T) cells expressing luciferase-tagged ELG1 | HEK293T ELG1-luciferase reporter, luminescence, 16 h; DNA damage induced by 5-fluorouridine | Potency, µM (highest dose often 46.1 µM), usual class: inhibitors | actives 2.3% (n = 330,000) | AID 504467, 2011; note: nearly all actives have a fitted effect of over 55% in size
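HEK293T cells expressing luciferase-tagged ELG1 (2,000/well) received 5-Fluorouridine plus compound or DMSO for 16 hr at 37 °C. Luciferase was read by ONE-Glo luminescence after 30 min at room temperature.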
DT40 TDP1 CPT = qHTS for Inhibitors of human tyrosyl-DNA phosphodiesterase 1 (TDP1): qHTS in cells in presence of CPT. AID 686979, 2013. chicken DT40 Tdp1-/-;hTDP1 cells + 20 nM CPT, ATP luminescence, 48 h. actives 12% (n = 420,000). Potency, µM (series often up to 46.2 µM), usual class: inhibitors; note: nearly all actives have a fitted effect of over 55% in size
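Chicken DT40 Tdp1-/- cells stably complemented with human TDP1 were seeded at 400 cells/well in medium containing 20 nM camptothecin, exposed to pin-transferred compounds, and grown at 37 °C for at least 48 hr. Viability was read as ATP luminescence.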
IL1B secr inh = qHTS for Inhibitors of Inflammasome Signaling: IL-1-beta AlphaLISA Primary Screen; AID 743279, 2014; actives 4.7% (n = 360,000); activity change, % at 57.5 µM; THP-1 LPS/ATP IL-1B secretion, AlphaLISA, 16 h; stronger effect = lower value; in the data active = activity change below about -50%; inconclusive = mostly about -30% to -49%
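THP-1 cells pretreated 1 hr with compounds (up to 57.5 uM final), then stimulated with LPS (250 ng/mL final) plus ATP (1.25 mM final); secreted IL-1B measured by AlphaLISA after 16 hr, decreased signal indicating inhibition.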
RORg inh = qHTS for inhibitors of ROR gamma transcriptional activity; actives 5.4% (n = 310,000); Drosophila S2 Gal4-RORgamma UAS-luciferase reporter, 20 h; Nuclear receptor ROR-gamma (Mus musculus), P51450; Potency, µM (series often up to 53.6 µM), hits mostly inhibitors; AID 2551, 2010; note: nearly all actives have a fitted effect of over 60% in size
Target sequence (P51450 whole entry, looked up, the tested form may be a part): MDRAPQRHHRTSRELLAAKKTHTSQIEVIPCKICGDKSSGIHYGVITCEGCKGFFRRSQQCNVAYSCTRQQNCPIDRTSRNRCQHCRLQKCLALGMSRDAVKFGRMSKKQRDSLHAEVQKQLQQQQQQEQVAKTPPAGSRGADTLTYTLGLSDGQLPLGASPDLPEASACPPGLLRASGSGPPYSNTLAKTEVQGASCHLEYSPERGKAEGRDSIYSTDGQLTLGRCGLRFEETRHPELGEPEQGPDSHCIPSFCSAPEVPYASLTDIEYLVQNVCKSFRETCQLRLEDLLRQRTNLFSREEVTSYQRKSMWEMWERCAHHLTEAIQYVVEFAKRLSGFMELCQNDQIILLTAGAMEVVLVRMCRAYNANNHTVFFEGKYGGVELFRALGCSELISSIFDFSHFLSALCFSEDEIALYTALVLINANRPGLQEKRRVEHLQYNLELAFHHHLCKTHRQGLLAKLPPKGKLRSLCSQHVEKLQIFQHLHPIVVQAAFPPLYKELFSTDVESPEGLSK
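A Gal4/UAS one-hybrid system in insect cells: metallothionein-promoter Gal4–ROR gamma fusion plus Photinus luciferase reporter. Copper sulfate 700 uM final, 20 hr ambient incubation, luminescent detection after 10 min with reagent.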
VP16 counter = VP16 counterscreen qHTS for inhibitors of ROR gamma transcriptional activity. Drosophila S2 Gal4-VP16 UAS-luciferase, luminescence, 20 h. Potency, µM (doses to about 53.6 µM), most hits filed as inhibitors. actives 3.5% (n = 310,000). AID 2546, 2010;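 note: Gal4-VP16 expression switched on by copper sulfate through the metallothionein promoter; nearly all actives have a fitted effect of over 50% in size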
TDP1 cell noCPT = qHTS for Inhibitors of human tyrosyl-DNA phosphodiesterase 1 (TDP1): qHTS in cells in absence of CPT; AID 686978, 2013; actives 15% (n = 420,000); Potency, µM (doses to about 46.2 µM), usual class: inhibitors; DT40 Tdp1-/- hTDP1 cells, no CPT, ATP luminescence, 48 h; note: nearly all actives have a fitted effect of over 55% in size
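Compound effects on proliferation are scored in DT40 Tdp1-/-;hTDP1 cells in the absence of CPT. ATP levels (CellTiter-Glo luminescence) are recorded after a ≥48 hr, 37 °C incubation.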
Each line names hits and unclear results; the compound was inactive in the other large screens. Unless noted, calls come from the whole dose curve; as a rule, active = well fitted curve in the direction sought with a large enough effect; inconclusive = small, poorly fitted or top-dose-only effect, or another doubt; inactive = no such curve, though single readings can be large; an effect the other way counts as inactive or inconclusive.

COc1ccccc1N(Cc1ccccc1)S(=O)(=O)c1cccc(C(=O)NC2CC(C)(C)NC(C)(C)C2)c1	DT40 TDP1 CPT 18µM, IL1B secr inh inconclusive, TDP1 cell noCPT 18µM (no result: RORg inh, VP16 counter)
N#C/C(N=Nc1ccccc1O)=N\Nc1ccccc1O	DT40 TDP1 CPT 21µM, IL1B secr inh inconclusive, TDP1 cell noCPT 23µM (no result: RORg inh, VP16 counter)
Cc1sc(NC(=O)CN(Cc2ccc(F)cc2)C(=O)C(C)C)c(C(N)=O)c1C	ELG1 repair inh inconclusive, DT40 TDP1 CPT 3.7µM, IL1B secr inh inconclusive, TDP1 cell noCPT 2.3µM
COc1ccccc1CNc1ccnc(-c2ccoc2)n1	RORg inh inconclusive, TDP1 cell noCPT inconclusive (no result: ELG1 repair inh, IL1B secr inh)
O=C(COc1ccccc1)Nc1ccccc1C(=O)OCc1cc(=O)n2nc(C3CC3)sc2n1	TDP1 cell noCPT inconclusive (no result: ELG1 repair inh, IL1B secr inh, RORg inh, VP16 counter)
CC(C)C(N)c1csc(Nc2ccc(C(=O)N(C)Cc3ccccc3)cn2)n1 (stereo not drawn)	DT40 TDP1 CPT inconclusive, TDP1 cell noCPT inconclusive (no result: ELG1 repair inh, RORg inh, VP16 counter)
CCCCC(CC)C(=O)NCc1ccc(F)cc1 (stereo not drawn)	TDP1 cell noCPT inconclusive
CC(OC(=O)C1CC1C)C(=O)Nc1ncc(Cl)cc1Cl (stereo not drawn)	none (no result: RORg inh, VP16 counter)
CCOCCCNC(=O)c1cc2c(-c3ccc(Cl)cc3)nn(C)c2s1	ELG1 repair inh 21µM, DT40 TDP1 CPT inconclusive, TDP1 cell noCPT inconclusive
O=C(CCS(=O)(=O)c1ccc(Cl)cc1)NCCN1C(=O)S/C(=C\c2ccccc2F)C1=O	ELG1 repair inh inconclusive, DT40 TDP1 CPT inconclusive, RORg inh inconclusive, VP16 counter inconclusive, TDP1 cell noCPT 16µM
CCOC(=O)C1CCCN(C(=O)Cc2c(C(=O)O)[nH]c3ccccc23)C1 (stereo not drawn)	none
Cc1[nH]n(-c2ccc([N+](=O)[O-])cc2)c(=O)c1C=NCCc1c(C)[nH]c2ccccc12	ELG1 repair inh 25.9µM, DT40 TDP1 CPT 16.4µM, TDP1 cell noCPT 16.4µM
CC(=O)Nc1ccc(NC(=O)CSc2nc3c([nH]c4ccccc43)c(=O)n2-c2ccccc2F)cc1	ELG1 repair inh 16µM, DT40 TDP1 CPT inconclusive, TDP1 cell noCPT inconclusive
CCN(CC)CCNC(=O)c1ccc2c(c1)NC(=O)C(CS(=O)(=O)Cc1ccc(F)cc1Cl)N2 (stereo not drawn)	DT40 TDP1 CPT 18µM, TDP1 cell noCPT inconclusive (no result: ELG1 repair inh, IL1B secr inh, RORg inh, VP16 counter)
Cc1nc(C)c(C(=O)N/N=C/c2cc(Br)ccc2O)s1	ELG1 repair inh inconclusive, DT40 TDP1 CPT 4.6µM, RORg inh 3.2µM, VP16 counter 7.9µM, TDP1 cell noCPT 3.7µM
COc1ccccc1NC(=O)C1CCN(S(=O)(=O)c2cn(C)cn2)CC1	none (no result: ELG1 repair inh, IL1B secr inh, RORg inh, VP16 counter)
CCC(=O)NC1CCN(C(=S)NC)CC1	none
COC(=O)C[C@H]1CC[C@@H](NC(=O)Nc2cccc(OC)c2)[C@@H](CO)O1	none (no result: ELG1 repair inh, RORg inh, VP16 counter)
CCS(=O)(=O)Nc1ccc(-c2nnc(SCC(=O)OC)o2)cc1	IL1B secr inh -85, RORg inh inconclusive
O=C(C1=C[C@H](c2csc3ccccc23)C[C@H](OCc2ccc(CO)cc2)O1)N1CCCCCCC1	DT40 TDP1 CPT inconclusive, TDP1 cell noCPT 21µM (no result: ELG1 repair inh, RORg inh, VP16 counter)
Cc1sc2nc(CSc3ccccc3)nc(N3CCOCC3)c2c1C	DT40 TDP1 CPT inconclusive, TDP1 cell noCPT inconclusive
